Drawing on PubChem BioAssay (NCI), this text covers growth for eight compounds.

The panel holds about 83,000 compounds, 20% with a hit somewhere; the sample as a whole holds those more often.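 Cell lines were cultured in 96-well plates, exposed to a single compound concentration, and assessed for percent growth 48 hours later.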 A number with no mark means an inactive call. Calls of active or inactive are those of the source. Rule for the calls: active = growth percent below 10; inactive = the rest.

Common to all, as to assay: NCI-60 one-dose screen, 48 h (100 = growth as untreated, 0 = no growth, -100 = all killed)
Test [1] relates to SK-MEL-2 melanoma. To be noted: 10 µM unless noted.
The subject of test [2] is EKVX NSCLC. Particulars: 10 µM unless noted.
Test [3] has as its system SN12C renal. Particulars: 10 µM unless noted.
For test [4], the system named is UO-31 renal. Particulars: 10 µM unless noted.
Test [5] relates to TK-10 renal. Particulars: 10 µM unless noted.
Test [6] relates to A498 renal. Particulars: 10 µM.
Test [7] has as its system HL-60(TB) leukemia. Particulars: 10 µM unless noted.
The subject of test [8] is CCRF-CEM leukemia. Particulars: 10 µM unless noted.
The test system of test [9] is MOLT-4 leukemia. To be noted: 10 µM unless noted.
For test [10], the system named is SR leukemia. To be noted: 10 µM unless noted.
In test [11] the test system is RPMI-8226 leukemia. To be noted: 10 µM unless noted.
Test [12] relates to OVCAR-8 ovarian. Particulars: 10 µM unless noted.
The subject of test [13] is OVCAR-5 ovarian. To be noted: 10 µM unless noted.
Test [14] relates to OVCAR-4 ovarian. Particulars: 10 µM unless noted.
For test [15], the system named is SK-OV-3 ovarian. To be noted: 10 µM unless noted.
The test system of test [16] is IGROV1 ovarian. Particulars: 10 µM unless noted.
Test [17] concerns OVCAR-3 ovarian. To be noted: 10 µM unless noted.
Test [18] concerns HS 578T breast. To be noted: 10 µM unless noted.
Test [19] concerns ACHN renal. To be noted: 10 µM unless noted.
Test [20] deals with CAKI-1 renal. To be noted: 10 µM unless noted.

`O=[N+]([O-])c1cc([N+](=O)[O-])c(Nn2c3ccccc3c3ccccc32)c([N+](=O)[O-])c1`: the growth is -50.4% (active) in [1]; 6.19% (active) in [2]; 5.01% (active) in [3]; -3.91% (active) in test [4]; 0.75% (active) in [5]; -43.2% (active) in test [6]. Moreover, the growth is -30.3% (active) in test [7]; -0.784% (active) in test [8]; 0.889% (active) in test [9]; 1.48% (active) in test [10]; -20.5% (active) in test [11]; 5.97% (active) in test [12]. The growth is 29.4% in test [13]; 6.45% (active) in test [14]; -17.2% (active) in test [15]; 22.8% in [16]; 12.4% in test [17]; 5.42% (active) in test [18].

`COC(=O)[C@@H](C)C[C@H](Cc1ccccc1)NC(=O)c1csc([C@@H](C[C@H](C(C)C)N(C)C(=O)[C@@H](NC(=O)[C@H]2CCCCN2C)C2CCCCC2)OC(C)=O)n1`: the growth in test [1] was 11.2%; in test [2], 25%; in test [3] it was 12.6%; in test [4], 31.7%; in test [19] it was 11.4%; in test [20], 14.5%. Moreover, the growth in test [7] was -51.9% (active); in test [8], 0.645% (active); in test [9], 3.17% (active); in test [10], 4.79% (active); in test [11], 4.31% (active); in test [12], 14.6%. The growth was 23.1% in test [13]; 36.7% in [14]; -1.95% (active) in test [15]; 22.3% in [16]; -21.5% (active) in test [17]; -6.6% (active) in test [18].

`Brc1ccc2c(c1)c(-c1nc(-c3c[nH]c4ncccc34)cs1)cn2CCN1CCCCC1`: the growth in [1] is 82.7%; in test [2], 66.9%; in test [3], 80%; in [4], 44.8%; in test [5], 81.5%; in [6] it was 95.7%. Moreover, the growth was 66% in test [7]; 50.8% in [8]; 42% in [9]; 16.2% in [10]; 51.2% in test [11]; 83.5% in test [12]. The growth in [13] is 109%; in test [14] it was 74.9%; in test [15] it was 103%; in [16], 46.8%; in [17], 85.1%; in test [18], 76.7%.

On to `COC(=O)[C@H](Cc1ccccc1)NNC(=O)c1csc([C@@H](C[C@H](C(C)C)N(C)C(=O)[C@@H](NC(=O)[C@H]2CCCCN2C)C2CC2)OC(C)=O)n1`, for which the growth in [1] is 30.6%; in test [2], 29.9%; in [3] it was 24.3%; in test [4], 42.8%; in test [19] it was 24.8%; in test [20], 21.4%. Besides, the growth in test [6] is -3.69% (active); in test [7], -55.4% (active); in test [8] it was -2.7% (active); in test [9] it was 7.86% (active); in test [10], 5.77% (active); in test [11], 7.38% (active). For the same compound, the growth was 24.1% in test [12]; 32.5% in test [13]; 41.3% in [14]; 19.8% in test [15]; 27.4% in test [16]; 4.06% (active) in [17]. In test [18], the growth was 9.52% (active).

`COC(=O)[C@H](Cc1ccccc1)NC(=O)c1csc([C@@H](C[C@H](C(C)C)N(C)C(=O)[C@@H](NC(=O)[C@H]2CCCN2C)C2CC2)OC(C)=O)n1`: the growth in test [1] was 31.2%; in test [2], 33.4%; in [3], 33%; in test [4] it was 41.1%; in test [19], 39.9%; in [20], 36.8%. The growth in [6] was 13.5%; in test [7], -44.9% (active); in test [8] it was 4.07% (active); in [9], 5.46% (active); in [10], 6.34% (active); in [11], 10.9%. In addition, the growth in [12] is 27.3%; in test [13], 36.1%; in test [14], 59.5%; in test [15] it was 52.8%; in test [17] it was -3.48% (active); in test [18], 14.6%.

Turning to `CN(C)C(=O)Oc1ccccc1`, the growth in [1] was 108%; in test [2], 104%; in test [3], 106%; in [4] it was 103%; in test [5], 107%; in test [19], 101%. Further, the growth in test [7] was 94.5%; in test [8], 104%; in [9], 110%; in test [10], 109%; in test [11], 104%; in test [12], 102%. The growth in test [13] was 82.4%; in test [14], 101%; in test [15] it was 103%; in [16], 108%; in test [17], 120%.

`CC[C@H](C)[C@H](NC(=O)c1ccccn1)C(=O)N(C)[C@H](C[C@@H](OC(C)=O)c1nc(C(=O)N[C@@H](Cc2ccccc2)C[C@H](C)C(=O)OC)cs1)C(C)C`: the growth in [1] is -8.78% (active); in test [2] it was 30.3%; in [3], 46.9%; in [4], 42.2%; in test [19], 40.2%; in test [6] it was -5.19% (active). Besides, the growth in test [7] was -21.2% (active); in test [8], 7.71% (active); in test [9] it was 19.5%; in test [10], 4.97% (active); in test [11] it was 19.9%; in [12], 22.6%. The growth in test [13] was 49.6%; in [14] it was 47.8%; in test [15], 41.2%; in test [16], 28.4%; in [17] it was -22.5% (active).

For the compound `COC(=O)[C@H](Cc1ccccc1)NC(=O)c1csc([C@@H](C[C@H](C(C)C)N(C)C(=O)[C@@H](NC(=O)[C@H]2CCCCN2C)C2CC2)OC(C)=O)n1`, the growth was 15.3% in test [1]; 29.9% in test [2]; 21.6% in test [3]; 35.9% in test [4]; 28.9% in [19]; 24.1% in [20]. The growth in test [6] was -7.28% (active); in test [7], -43.1% (active); in [8], 2.68% (active); in test [9], 10.1%; in test [10] it was 6.23% (active); in test [11] it was 10.3%. Moreover, the growth in test [12] was 17%; in [13], 32.3%; in [14] it was 49.7%; in test [15] it was 4.51% (active); in [16], 29.1%; in test [17], -21.4% (active). Besides, the growth in test [18] is 6.85% (active).
